Data reported in PubChem BioAssay AID485344 (National Center for Advancing Translational Sciences (NCATS), 2010).
Hit rate of the full screen: of about 340,000 compounds, about 6,900 (2%) were called active. No stated cut-off is given here; in the data, active means inhibition above about 30%; inactive means below that, where a call was filed. This excerpt belongs to a sample that is enriched for actives.

What follows are compounds tested against D(2) dopamine receptor (Homo sapiens) (UniProt P14416) (assay: HTS Assay for Allosteric Antagonists of the Human D2 Dopamine Receptor: Primary Screen for Antagonists). Conditions: HEK293 TREx D2 cells, calcium flux, dopamine EC80; at 10 µM; stronger effect = higher value.
Description: NIH Chemical Genomics Center [NCGC] NIH Molecular Libraries Probe Centers Network [MLPCN] MLPCN Grant: NS064831-01 Assay Submitter (PI): David Sibley Dopamine receptors (DARs) are involved in the etiology and/or therapy of a number of neuropsychiatric and endocrine disorders. For instance, all receptor-based antiparkinsonian drugs work via stimulating the D2 DAR subtype whereas all FDA-approved antipsychotic agents are antagonists of this receptor. […] There are three different types of allosteric modulators that we are seeking, two of which will stimulate or augment receptor signaling, allosteric agonists and potentiators, while the third, allosteric antagonists, will attenuate receptor signaling. The present primary screening assay measures compound antagonism after an EC80 addition of dopamine by tracking calcium flux in a […], inducible Hek293 Trex D2 cell line.
Freshly passaged cells are plated in 1536 well black, clear bottom plates at a density of 4000 cells/well in 3 ul of complete media containing 1x tetracycline inducer. After an overnight incubation at 30 C in 5% CO2, cells are loaded with 2 ul of the no wash Calcium Assay Kit (ABD Bioquest) and incubated at room temperature for 30 to 90 minutes. Agonist read: A 10 cycle (1 second/cycle) baseline measurement is taken and then the FDSS online 1536 pintool delivers 23 nl of compound library (as well as dopamine controls) to the plate. The plate is measured for kinetically at 1 cycle/sec for 180 seconds. Following the 180 second read, 1 ul of an EC80 (negative modulation assay) is delivered by an onboard pipette head. Measurements are taken kinetically for an additional 180 seconds.
Further: 0% is about no effect.

Chain of D(2) dopamine receptor (Homo sapiens) (P14416 whole entry, looked up): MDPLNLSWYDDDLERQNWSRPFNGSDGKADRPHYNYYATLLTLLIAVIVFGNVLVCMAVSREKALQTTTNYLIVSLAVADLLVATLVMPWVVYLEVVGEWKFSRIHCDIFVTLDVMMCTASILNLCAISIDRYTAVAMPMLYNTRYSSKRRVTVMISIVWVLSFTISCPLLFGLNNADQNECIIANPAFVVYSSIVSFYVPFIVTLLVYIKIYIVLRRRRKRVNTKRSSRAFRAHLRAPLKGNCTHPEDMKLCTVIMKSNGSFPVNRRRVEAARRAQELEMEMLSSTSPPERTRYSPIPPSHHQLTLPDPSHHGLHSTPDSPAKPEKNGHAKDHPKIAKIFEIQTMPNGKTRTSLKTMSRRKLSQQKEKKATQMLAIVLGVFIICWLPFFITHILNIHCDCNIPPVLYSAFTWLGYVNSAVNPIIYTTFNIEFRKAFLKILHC

Compound	inhibition
O=C(CN1CCN(C/C=C/c2ccccc2)CC1)Nc1ccc(F)cc1F	6.36% (inactive)
CC1CCCCN1C(=S)NCc1ccccc1 (configuration not stated)	31.9% (active)
c1ccc(-c2ccccc2OCCN2CCCCC2)cc1	26.6% (inactive)
CC1(C)NC(=O)N(CC(=O)N2CCN(S(=O)(=O)c3ccccc3F)CC2)C1=O	-6.83% (inactive)
O=C(/C=C/c1cccc([N+](=O)[O-])c1)OCC(=O)N1CCOCC1	13.9% (inactive)
COc1cc(NC(=O)NCC2CCN(Cc3ccc(C)cc3)CC2)cc(OC)c1OC	33.3% (active)
COc1cc2[nH]c(=O)n(Cc3ccc(C(=O)NC4CCN(Cc5ccccc5)CC4)cc3)c(=O)c2cc1OC	90.8% (active)
CN(C)S(=O)(=O)c1ccc(Cl)c(NC(=O)COC(=O)CC(NC(N)=O)c2ccc(Cl)cc2)c1 (configuration not stated)	8.54% (inactive)
Cc1nn(Cc2ccccc2)c(C)c1CNC(=O)c1ccc(F)c(S(=O)(=O)N2CCOCC2)c1	5.64% (inactive)
Cc1noc(C)c1COc1ccccc1C(=O)N(C)CC(=O)Nc1cccc(F)c1	6.3% (inactive)
CC(=O)Nc1ccc(-c2csc(NC(=O)Nc3ccccc3)n2)cc1	0.929% (inactive)
COc1ccc(N2CCN(C(=O)CCNC(=O)c3ccc(Br)cc3)CC2)cc1	-5.34% (inactive)
CCCc1nc2ccccc2c(C(=O)OCc2nnc(-c3cc(OC)c(OC)c(OC)c3)o2)c1CC	38% (active)
CCOC(=O)C(C)N(c1ccccc1Cl)S(C)(=O)=O (configuration not stated)	-9.97% (inactive)
CCCn1c(N)c(C(=O)CSc2nnc3n2CCCCC3)c(=O)[nH]c1=O	3.63% (inactive)
Cc1cc(NC(=O)COc2ccc([N+](=O)[O-])cc2)no1	-5.38% (inactive)
O=C(O)c1ccccc1N=N/C(=N/Nc1cc(S(=O)(=O)O)ccc1O)c1ccccc1	28.3% (inactive)
Cc1cccc(C(=O)NNC(=O)CSc2nnc(C(C)C)n2C)c1	41.8% (active)
CC(=O)Nc1ccc(S(=O)(=O)N2CCn3cccc3C2C)cc1 (configuration not stated)	2.61% (inactive)
C/C(=N/NC(=O)c1ccc(NC(=O)c2ccc(F)cc2)cc1)c1ccccc1	14.8% (inactive)
COC(=O)c1ccc(CN(c2ccccc2OC)S(=O)(=O)c2cccs2)o1	36% (active)
Cc1ccc(C)c(NC(=O)CN(C)C(=O)c2ccc3ncsc3c2)c1	17.4% (inactive)
Cc1ccc(S(=O)(=O)N(C)CC(=O)OCC(=O)Nc2ccccc2)cc1	-5.35% (inactive)

Compound	inhibition
COc1ccc(C2=NN(C(=O)CSc3nnnn3C)C(c3ccco3)C2)cc1 (configuration not stated)	-18.6% (inactive)
COc1ccc(-n2c(SCC(=O)NCc3ccco3)nnc2-c2c[nH]c3ccccc23)cc1	-8.02% (inactive)
O=C(c1cc2ccccc2o1)N1CCN(S(=O)(=O)c2ccc(Cl)s2)CC1	17.4% (inactive)
Cc1ccc(S(=O)(=O)N(CC(O)CN2CCCCC2)c2cccc([N+](=O)[O-])c2)cc1 (configuration not stated)	35.8% (active)
CC1CC1C(=O)OCC(=O)Nc1cccc(F)c1 (configuration not stated)	17.3% (inactive)
O=C(NCCCN1CCN(c2ccccc2F)CC1)C1CCC(=O)N1C1CCCCC1 (configuration not stated)	55.7% (active)
Cc1ccc(S(=O)(=O)NCCC(=O)NNC(=O)C2COc3ccccc3O2)cc1 (configuration not stated)	-0.636% (inactive)
COc1ccc(Cc2nnc(NC(=O)c3cc(OC)c(OC)c(OC)c3)s2)cc1OC	34.9% (active)
CCOc1ccc(C(O)Cn2c(=N)n(CCN3CCCCC3)c3ccccc32)cc1 (configuration not stated)	-7.44% (inactive)
CCO[C@H]1OC(C(=O)N2CCOCC2)=C[C@@H](c2ccc3c(c2)OCO3)[C@@H]1CCCO	2.11% (inactive)
COc1cccc(NC(=O)CN(C)C(=O)c2cc(C3CC3)nn2-c2ccccc2)c1	-0.486% (inactive)
Cc1ccc2nc(-c3ccncc3)cc(C(=O)Nc3ccncc3)c2c1	-15.6% (inactive)
O=C(Cn1c(N2CCN(C/C=C/c3ccccc3)CC2)nc2ccccc21)c1ccccc1	47.6% (active)
O=C(N/N=C/c1c[nH]c2ccccc12)c1cc2ccccc2o1	-9.07% (inactive)
O=C(CCc1nnc(CCCCc2ccccc2)o1)NC(c1cccnc1)C(F)(F)F (configuration not stated)	32.7% (active)
CCN(CC(=O)Nc1ccccc1C(F)(F)F)C(=O)CSCc1c(C)noc1C	1.97% (inactive)
O=C(CCCCn1c(=O)[nH]c2ccccc2c1=O)NCc1ccc2c(c1)OCO2	-1.23% (inactive)
Fc1ccc(CNCc2ccc(Br)cc2)cc1	48.7% (active)
N#Cc1ccc(OCC(=O)NC(=O)NC2CCS(=O)(=O)C2)cc1 (configuration not stated)	39.2% (active)
CCc1nnc(NC(=O)c2cc(S(=O)(=O)N3CCCCC3)ccc2C)s1	-4.7% (inactive)
CC(=O)Nc1ccc(NC(=O)C(NS(=O)(=O)c2ccc3c(c2)OCCO3)C(C)C)cc1 (configuration not stated)	-6.92% (inactive)
OCCNCc1cccc(OCc2ccccc2Cl)c1	1.43% (inactive)
O=C(OCC(=O)N1CCc2ccccc21)C1CCCN1S(=O)(=O)c1ccc(Cl)cc1 (configuration not stated)	-11.4% (inactive)

Compound	inhibition
COc1ccc(NC(=O)c2sc(N)nc2-c2ccccc2)cc1	-6.34% (inactive)
Cc1ccc(/C=C/C(=O)OCC(=O)Nc2cccnc2Cl)cc1	13% (inactive)
CC(C)c1ccc(S(=O)(=O)N2CCN(C(C)C(=O)NC3CCCC3)CC2)cc1 (configuration not stated)	-16.2% (inactive)
Cc1ccc(NC(=O)CN(C)C(=O)c2cccc(S(=O)(=O)N3CCCC3)c2)cc1	-2.36% (inactive)
C/C(=N/NC(=O)CC(=O)N/N=C(\C)c1ccc([N+](=O)[O-])cc1)c1ccc([N+](=O)[O-])cc1	-6.92% (inactive)
COc1ccccc1CNS(=O)(=O)c1cc(C(=O)NCc2ccccn2)c(Cl)cc1Cl	-2.76% (inactive)
O=C(CSc1nnc(COc2ccc(Cl)cc2)n1Cc1ccco1)N1CCNC1=O	0.458% (inactive)
CCOc1ccc(CC(=O)NC2CCN(Cc3ccccc3)CC2)cc1	7.65% (inactive)
Cc1nn(CCOc2ccccc2)c(=O)n1-c1ccccc1F	4.74% (inactive)
O=C(COC(=O)c1ccc(O)cc1O)NNC(=O)c1cccs1	13.6% (inactive)
CCOC(=O)CNc1nc(Cl)nc(Nc2ccccc2)n1	6.97% (inactive)
CC(=O)Nc1ccc(NC(=O)COC(=O)c2ccccc2C(=O)c2ccccc2)cc1	11.9% (inactive)
Cc1ccc(/C=N/NC(=S)Nc2cccc(S(=O)(=O)N(C)C)c2)o1	-10.5% (inactive)
CC(OC(=O)c1ccccc1NCCO)C(=O)Nc1ccnn1C(C)C (configuration not stated)	-18.3% (inactive)
Cc1ccc(NC(=O)Nc2cc(-c3ccccc3)nn2C)cc1Cl	-13.2% (inactive)
COc1ccc(CCNC(=O)COc2ccc3c(c2)OCO3)cc1	-6.03% (inactive)
O=C(COC(=O)c1cc(S(=O)(=O)N2CCOCC2)ccc1Cl)NCCc1ccccc1	-3.61% (inactive)
O=C(C1CC(=O)N(c2ccc(Br)cc2)C1)N1CCCC1 (configuration not stated)	-3.05% (inactive)
Cc1ccccc1C(OCC(O)CN1CCCCC1CCO)c1ccccc1 (configuration not stated)	-4.51% (inactive)
CCOc1ccc(NC(=O)Nc2cc(C)on2)cc1	-12.8% (inactive)
CN1CCN(c2ccc([N+](=O)[O-])c(Sc3nc4ccccc4[nH]3)c2)CC1	88.9% (active)
COc1cc(C2C(C#N)=C(C)NC3=C2C(=O)CC(C)(C)C3)ccc1O (configuration not stated)	-7.78% (inactive)
O=C(c1ccccc1)c1ccc2nc(N3CCCCC3)c3nncn3c2c1	-2.11% (inactive)

Compound	inhibition
O=C1c2ccccc2C(=O)N1CCC#Cc1ccc2cc(C3(O)CCCCC3)oc(=O)c2c1	-4.36% (inactive)
Cc1ccc(CN2CCN(c3ncccn3)CC2)c(C)c1	80% (active)
O=C1c2ccccc2S(=O)(=O)N1CC(O)Cn1c2ccccc2c2ccccc21 (configuration not stated)	26.9% (inactive)
Cc1c(C)c2ccc(OCC(=O)N3CCC(C(=O)O)CC3)c(C)c2oc1=O	2.01% (inactive)
CC(=O)c1c(C)c[nH]c1C	31.1% (active)
COc1ccc(CN2CCNC(=O)C2CC(=O)NCc2cn[nH]c2-c2ccccc2)c(F)c1 (configuration not stated)	-65.2% (inactive)
COc1cc(C)c(C)cc1S(=O)(=O)N1CCCc2ccccc21	-2.59% (inactive)
CCOc1ccccc1-c1nc(CN2CCC(C(=O)N3CCOCC3)CC2)c(C)o1	-1.66% (inactive)
C=CCSc1ccc(S(=O)(=O)N2CCN(C)CC2)cn1	6.94% (inactive)
CCn1c(=O)cc(OCC(=O)NCCCN2CCN(c3cccc(Cl)c3)CC2)c2ccccc21	78.9% (active)
OCCC1CN(Cc2cccc(OC3CCCC3)c2)CCN1Cc1ccsc1 (configuration not stated)	65.5% (active)
Cc1ccc(C)c(C(=O)COC(=O)Cn2[nH]c(=O)c3ccccc3c2=O)c1	-1.59% (inactive)
CCC(C)N(C(=O)CSc1nnnn1-c1ccccc1OC)C1CCS(=O)(=O)C1 (configuration not stated)	-18.8% (inactive)
O=C(CSc1cccc[n+]1[O-])c1ccc(Cl)cc1	11.7% (inactive)
O=C(Cn1[nH]c(=O)c2ccccc2c1=O)Nc1cccc(-c2nnc3n2CCCCC3)c1	-20.7% (inactive)
Cc1cccc(C(=O)NCC(=O)OCC(=O)N(C)CC(=O)Nc2ccccc2Cl)c1	-38.4% (inactive)
O=C(CCNC(=O)c1ccc(Cl)cc1)NC1CCCc2ccccc21 (configuration not stated)	-3.04% (inactive)
CCOc1ccc(C(C)=O)cc1COC(=O)CN1C(=O)NC2(CCCC2)C1=O	5.14% (inactive)
COc1ccc2c(C)cc(SCC(=O)NCC3CCCO3)nc2c1 (configuration not stated)	0.454% (inactive)
O=C(NC(=O)c1ccccc1)Nc1ccccc1O	40% (active)
COc1ccccc1NS(=O)(=O)c1ccc(C)c(C(=O)NCC(c2ccco2)N(C)C)c1 (configuration not stated)	7.48% (inactive)
CCN(CC(=O)NCc1ccc(Cl)cc1)C(=O)c1c(C)noc1C	30.3% (active)
CCN1CCCC1CNC(=O)c1cc2c(=O)n(C)c3ccccc3c2n1C (configuration not stated)	-1.94% (inactive)
